# B1: unnamed (peptide)
# chain: APPLPPTAPPPPSLP
# B2: unnamed (peptide)
# chain: VPPPMQPPPIESSNL
# Key:
# Assay in all cases: SPOT peptide array binding signal intensity (averaged, normalized) (arbitrary units (background-subtracted, floor 0; scale differs between SH3 domains)); higher = stronger binding of the SH3 domain to the peptide
# [1] = biological target: AgAbp1
# Summary of the method: (§1)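 Spot intensities were captured after detection with anti-GST antibody, an HRP-linked anti-mouse secondary and luminol, and quantified with Genespotter. The probes were GST-fused SH3 domains from four yeast species, produced in E. coli BL21(DE3), purified on glutathione Sepharose and incubated at 10 μg/ml overnight at 4°C on cellulose-bound synthetic 15-mer peptides with cysteines replaced by serines. Binding signal is the normalized, background-subtracted spot intensity averaged over replicates, and its arbitrary units differ between domains.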
# [2] = biological target: AgBbc1
# Summary of the method: as §1
# [3] = biological target: AgBem1-D1
# Summary of the method: as §1
# [4] = biological target: AgBzz1-D1
# Summary of the method: as §1
# [5] = biological target: AgBzz1-D2
# Summary of the method: as §1
# [6] = biological target: AgCyk3
# Summary of the method: as §1
# [7] = biological target: AgFus1
# Summary of the method: as §1
# [8] = biological target: AgHof1
# Summary of the method: as §1
# [9] = biological target: AgHse1
# Summary of the method: as §1
# [10] = biological target: AgLsb1
# Summary of the method: as §1
# [11] = biological target: AgLsb4
# Summary of the method: as §1
# [12] = biological target: AgMyo5
# Summary of the method: as §1
# [13] = biological target: AgNbp2
# Summary of the method: as §1
# [14] = biological target: AgRvs167
# Summary of the method: as §1
# [15] = biological target: AgSho1
# Summary of the method: as §1
# [16] = biological target: AgSla1-D1-D2
# Summary of the method: as §1
# [17] = biological target: AgSla1-D3
# Summary of the method: as §1
# [18] = biological target: CaAbp1-D1
# Summary of the method: as §1
# [19] = biological target: CaAbp1-D2
# Summary of the method: as §1
# [20] = biological target: CaBbc1
# Summary of the method: as §1
# [21] = biological target: CaBem1-D1
# Summary of the method: as §1
# [22] = biological target: CaBzz1-D1
# Summary of the method: as §1
# [23] = biological target: CaBzz1-D2
# Summary of the method: as §1
# [24] = biological target: CaCyk3
# Summary of the method: as §1
# [25] = biological target: CaFus1
# Summary of the method: as §1
# [26] = biological target: CaHof1
# Summary of the method: as §1
# [27] = biological target: CaHse1
# Summary of the method: as §1
# [28] = biological target: CaLsb1
# Summary of the method: as §1
# [29] = biological target: CaLsb4
# Summary of the method: as §1
# [30] = biological target: CaMyo5
# Summary of the method: as §1
# [31] = biological target: CaNbp2
# Summary of the method: as §1
# [32] = biological target: CaRvs167
# Summary of the method: as §1
# [33] = biological target: CaRvs167-3
# Summary of the method: as §1
# [34] = biological target: CaSho1
# Summary of the method: as §1
# [35] = biological target: CaSla1-D1-D2
# Summary of the method: as §1
# [36] = biological target: CaSla1-D3
# Summary of the method: as §1
# [37] = biological target: ScAbp1
# Summary of the method: as §1
# [38] = biological target: ScBbc1
# Summary of the method: as §1
# [39] = biological target: ScBem1-D1
# Summary of the method: as §1
# [40] = biological target: ScBzz1-D1
# Summary of the method: as §1
# [41] = biological target: ScBzz1-D2
# Summary of the method: as §1
# [42] = biological target: ScCyk3
# Summary of the method: as §1
# [43] = biological target: ScFus1
# Summary of the method: as §1
# [44] = biological target: ScHof1
# Summary of the method: as §1
# [45] = biological target: ScHse1
# Summary of the method: as §1
# [46] = biological target: ScLsb1
# Summary of the method: as §1
# [47] = biological target: ScLsb2
# Summary of the method: as §1
# [48] = biological target: ScLsb3
# Summary of the method: as §1
# [49] = biological target: ScLsb4
# Summary of the method: as §1
# [50] = biological target: ScMyo3
# Summary of the method: as §1
# [51] = biological target: ScMyo5
# Summary of the method: as §1
# [52] = biological target: ScNbp2
# Summary of the method: as §1
# [53] = biological target: ScPex13
# Summary of the method: as §1
# [54] = biological target: ScRvs167
# Summary of the method: as §1
# [55] = biological target: ScSho1
# Summary of the method: as §1
# [56] = biological target: ScSla1-D1-D2
# Summary of the method: as §1
# [57] = biological target: ScSla1-D3
# Summary of the method: as §1
# [58] = biological target: SpAbp1-D1
# Summary of the method: as §1
# [59] = biological target: SpBbc1
# Summary of the method: as §1
# [60] = biological target: SpBzz1-D1
# Summary of the method: as §1
# [61] = biological target: SpBzz1-D2
# Summary of the method: as §1
# [62] = biological target: SpCyk3
# Summary of the method: as §1
# [63] = biological target: SpHof1
# Summary of the method: as §1
# [64] = biological target: SpHof1-2
# Summary of the method: as §1
# [65] = biological target: SpHof1-3
# Summary of the method: as §1
# [66] = biological target: SpHse1
# Summary of the method: as §1
# [67] = biological target: SpLsb1
# Summary of the method: as §1
# [68] = biological target: SpLsb4
# Summary of the method: as §1
# [69] = biological target: SpMyo1
# Summary of the method: as §1
# [70] = biological target: SpNbp2
# Summary of the method: as §1
# [71] = biological target: SpPex13
# Summary of the method: as §1
# [72] = biological target: SpRvs167
# Summary of the method: as §1
# [73] = biological target: SpSla1-D1-D2
# Summary of the method: as §1
# [74] = biological target: SpSla1-D3
# Summary of the method: as §1
binder,measurement,setting,value
B1,SPOT peptide array binding signal intensity,[1],≤ 0
same,SPOT peptide array binding signal intensity,[2],≤ 0
same,SPOT peptide array binding signal intensity,[3],≤ 0
same,SPOT peptide array binding signal intensity,[4],≤ 0
same,SPOT peptide array binding signal intensity,[5],3
same,SPOT peptide array binding signal intensity,[6],≤ 0
same,SPOT peptide array binding signal intensity,[7],≤ 0
same,SPOT peptide array binding signal intensity,[8],116
same,SPOT peptide array binding signal intensity,[9],13
same,SPOT peptide array binding signal intensity,[10],≤ 0
same,SPOT peptide array binding signal intensity,[11],3
same,SPOT peptide array binding signal intensity,[12],2800
same,SPOT peptide array binding signal intensity,[13],≤ 0
same,SPOT peptide array binding signal intensity,[14],≤ 0
same,SPOT peptide array binding signal intensity,[15],≤ 0
same,SPOT peptide array binding signal intensity,[16],2
same,SPOT peptide array binding signal intensity,[17],0.5
same,SPOT peptide array binding signal intensity,[18],≤ 0
same,SPOT peptide array binding signal intensity,[19],≤ 0
same,SPOT peptide array binding signal intensity,[20],≤ 0
same,SPOT peptide array binding signal intensity,[21],1
same,SPOT peptide array binding signal intensity,[22],≤ 0
same,SPOT peptide array binding signal intensity,[23],≤ 0
same,SPOT peptide array binding signal intensity,[24],≤ 0
same,SPOT peptide array binding signal intensity,[25],≤ 0
same,SPOT peptide array binding signal intensity,[26],≤ 0
same,SPOT peptide array binding signal intensity,[27],≤ 0
same,SPOT peptide array binding signal intensity,[28],≤ 0
same,SPOT peptide array binding signal intensity,[29],≤ 0
same,SPOT peptide array binding signal intensity,[30],2460
same,SPOT peptide array binding signal intensity,[31],7.5
same,SPOT peptide array binding signal intensity,[32],0.167
same,SPOT peptide array binding signal intensity,[33],2.5
same,SPOT peptide array binding signal intensity,[34],8
same,SPOT peptide array binding signal intensity,[35],≤ 0
same,SPOT peptide array binding signal intensity,[36],≤ 0
same,SPOT peptide array binding signal intensity,[37],0.5
same,SPOT peptide array binding signal intensity,[38],≤ 0
same,SPOT peptide array binding signal intensity,[39],0.5
same,SPOT peptide array binding signal intensity,[40],≤ 0
same,SPOT peptide array binding signal intensity,[41],≤ 0
same,SPOT peptide array binding signal intensity,[42],2
same,SPOT peptide array binding signal intensity,[43],≤ 0
same,SPOT peptide array binding signal intensity,[44],212
same,SPOT peptide array binding signal intensity,[45],≤ 0
same,SPOT peptide array binding signal intensity,[46],≤ 0
same,SPOT peptide array binding signal intensity,[47],≤ 0
same,SPOT peptide array binding signal intensity,[48],≤ 0
same,SPOT peptide array binding signal intensity,[49],4
same,SPOT peptide array binding signal intensity,[50],3490
same,SPOT peptide array binding signal intensity,[51],3170
same,SPOT peptide array binding signal intensity,[52],0.5
same,SPOT peptide array binding signal intensity,[53],≤ 0
same,SPOT peptide array binding signal intensity,[54],≤ 0
same,SPOT peptide array binding signal intensity,[55],≤ 0
same,SPOT peptide array binding signal intensity,[56],≤ 0
same,SPOT peptide array binding signal intensity,[57],0.5
same,SPOT peptide array binding signal intensity,[58],≤ 0
same,SPOT peptide array binding signal intensity,[59],1
same,SPOT peptide array binding signal intensity,[60],525
same,SPOT peptide array binding signal intensity,[61],≤ 0
same,SPOT peptide array binding signal intensity,[62],1
same,SPOT peptide array binding signal intensity,[63],≤ 0
same,SPOT peptide array binding signal intensity,[64],4
same,SPOT peptide array binding signal intensity,[65],0.5
same,SPOT peptide array binding signal intensity,[66],10.5
same,SPOT peptide array binding signal intensity,[67],≤ 0
same,SPOT peptide array binding signal intensity,[68],≤ 0
same,SPOT peptide array binding signal intensity,[69],2050
same,SPOT peptide array binding signal intensity,[70],6.5
same,SPOT peptide array binding signal intensity,[71],≤ 0
same,SPOT peptide array binding signal intensity,[72],24.3
same,SPOT peptide array binding signal intensity,[73],≤ 0
same,SPOT peptide array binding signal intensity,[74],≤ 0
B2,SPOT peptide array binding signal intensity,[31],172
same,SPOT peptide array binding signal intensity,[32],12.5
same,SPOT peptide array binding signal intensity,[33],1
same,SPOT peptide array binding signal intensity,[34],279
same,SPOT peptide array binding signal intensity,[35],168
same,SPOT peptide array binding signal intensity,[36],249
same,SPOT peptide array binding signal intensity,[37],≤ 0
same,SPOT peptide array binding signal intensity,[38],≤ 0
same,SPOT peptide array binding signal intensity,[39],≤ 0
same,SPOT peptide array binding signal intensity,[40],≤ 0
same,SPOT peptide array binding signal intensity,[41],2
same,SPOT peptide array binding signal intensity,[42],5
same,SPOT peptide array binding signal intensity,[43],328
same,SPOT peptide array binding signal intensity,[44],≤ 0
same,SPOT peptide array binding signal intensity,[45],65
same,SPOT peptide array binding signal intensity,[46],0.25
same,SPOT peptide array binding signal intensity,[47],≤ 0
same,SPOT peptide array binding signal intensity,[48],≤ 0
same,SPOT peptide array binding signal intensity,[49],9
same,SPOT peptide array binding signal intensity,[50],854
same,SPOT peptide array binding signal intensity,[51],502
same,SPOT peptide array binding signal intensity,[52],206
same,SPOT peptide array binding signal intensity,[53],12.2
same,SPOT peptide array binding signal intensity,[54],≤ 0
same,SPOT peptide array binding signal intensity,[55],324
same,SPOT peptide array binding signal intensity,[56],75.5
same,SPOT peptide array binding signal intensity,[57],122
same,SPOT peptide array binding signal intensity,[58],≤ 0
same,SPOT peptide array binding signal intensity,[59],≤ 0
same,SPOT peptide array binding signal intensity,[60],28.5
same,SPOT peptide array binding signal intensity,[61],≤ 0
same,SPOT peptide array binding signal intensity,[62],6
same,SPOT peptide array binding signal intensity,[63],4.5
same,SPOT peptide array binding signal intensity,[64],1.5
same,SPOT peptide array binding signal intensity,[65],≤ 0
same,SPOT peptide array binding signal intensity,[66],163
same,SPOT peptide array binding signal intensity,[67],≤ 0
same,SPOT peptide array binding signal intensity,[68],61.5
same,SPOT peptide array binding signal intensity,[69],957
same,SPOT peptide array binding signal intensity,[70],46
same,SPOT peptide array binding signal intensity,[71],5
same,SPOT peptide array binding signal intensity,[72],≤ 0
same,SPOT peptide array binding signal intensity,[73],≤ 0
same,SPOT peptide array binding signal intensity,[74],138
